The text below walks through data of PubChem BioAssay.

Activity calls are given as the source filed them. Unless noted, the rule behind the calls is not given here.

Test [1] relates to Wnt5a (protein binding on small-molecule microarray). The test is described as follows: Wnt5a binders on small-molecule microarray, primary screen, biophysical, 635/667 nm fluorescence (AID 1142).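 Note: fluorescence read at 667 nm with signal to noise per printed feature.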 As to conditions: 635 nm fluorescence, higher = more signal.
The nature of test [2]: cell viability in Huh7 cells, primary screen, cytotoxicity control for HCV replication inhibitor project, CellTiter-Glo luminescence, basal, 48 h (AID 1143).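 Note: Huh7 hepatoma cells carrying a hepatitis C replication reporter with no stimulus; test concentration not given here.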 Particulars: Huh7 HCV replicon, higher = more signal, called active from +8 up or from −8 down.
Test [3] can be described thus: P. aeruginosa biofilm formation inhibitors, primary screen, PAO1 strain, BacTiter-Glo luminescence, LB-PBS (AID 1144). Particulars: 12 h, higher = more signal.
Test [4] can be described thus: CREB reporter modulators without forskolin, primary screen, cell-based, PC12, CRE-LacZ reporter, unstimulated (AID 1145). Particulars: no forskolin, luminescence, 4.5 h, higher = more signal, called active from +8 up or from −8 down.
The nature of test [5]: CREB reporter modulators under forskolin, primary screen, cell-based, PC12, CRE-LacZ reporter, forskolin-stimulated (AID 1146).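 Note: PC12 cells with 6xCRE LacZ reporter stimulated by forskolin 10 µM; beta-galactosidase reporter signal reflecting CREB driven transcription.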 As to conditions: luminescence, 4.5 h, higher = more signal, called active from +8 up or from −8 down.
Test [6] addresses Streptavidin (Streptomyces avidinii) (UniProt P22629). The test is described as follows: streptavidin binders on small-molecule microarray, primary screen, artefact control for SMM compound annotation, biophysical, 635/667 nm fluorescence (AID 1147).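 Note: signal reflects streptavidin binding to arrayed compounds as a control protein.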 Particulars: streptavidin binding, higher = more signal.
A short description of test [7]: small-molecule binders of probe aInhba, primary screen, biochemical, small-molecule microarray, 635/667 nm fluorescence (AID 1148).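 Note: score merges 667nm spot fluorescence with signal-to-noise for antibody binding to printed compounds.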 As to conditions: higher = more signal.
For test [8], the target named is Torsin-1A (Homo sapiens) (UniProt O14656). Nature of the test: torsin A binders from cell lysate, primary screen, small-molecule microarray, wild-type, 635/667 nm (AID 1149). Particulars: COS7 hTOR1A-WT lysate, 635 nm fluorescence, higher = more signal.
Sequence of Torsin-1A (Homo sapiens) (O14656 whole entry, looked up): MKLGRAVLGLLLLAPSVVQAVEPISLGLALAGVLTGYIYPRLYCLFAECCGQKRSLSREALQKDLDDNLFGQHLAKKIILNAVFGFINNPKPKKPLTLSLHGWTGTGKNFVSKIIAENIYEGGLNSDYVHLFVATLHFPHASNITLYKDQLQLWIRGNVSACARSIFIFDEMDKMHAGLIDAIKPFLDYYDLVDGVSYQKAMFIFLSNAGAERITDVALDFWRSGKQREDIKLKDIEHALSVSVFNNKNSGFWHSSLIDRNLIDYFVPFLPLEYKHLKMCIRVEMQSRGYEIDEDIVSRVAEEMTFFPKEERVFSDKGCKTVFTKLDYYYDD
For test [9] the target is unchanged. The test is described as follows: small-molecule binders of mutant TOR1A in lysate, primary screen, cell lysate, small-molecule microarray, COS7 lysate, 635/667 nm fluorescence (AID 1150).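 Note: score pools 667 nm emission and signal to noise measuring lysate protein binding.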 As to conditions: COS7 hTOR1A mutant lysate, 635 nm fluorescence, higher = more signal.
Test [10] relates to Sonic hedgehog protein (Shh). The test is described as follows: small-molecule binders of Shh protein, primary screen, biochemical, small-molecule microarray, 635/667 nm fluorescence (AID 1151).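 Note: Shh protein binding to compounds spotted on small-molecule microarray slides; score combines spot fluorescence intensity with signal-to-noise across triplicate slides.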 Particulars: small-molecule microarray binding, 635 nm fluorescence; higher = more signal.
A short description of test [11]: E. coli DRC41 culture turbidity changes, primary screen, E. coli filamentation inducer project, strain DRC41, OD650, 48 h (AID 1152).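 Note: E. coli MC1000 strain DRC41 lacking acrAB efflux pump and sulA.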 Particulars: E. coli DRC41 (acrAB sulA), higher = more signal, called active from +8 up or from −8 down.
Test [12] is described as follows: small-molecule binders of probe aLefty1, primary screen, biochemical, small-molecule microarray, 635/667 nm fluorescence (AID 1153).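 Note: score merges spot fluorescence with signal-to-noise ratio from the scanned slide images.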 As to conditions: higher = more signal.
Test [13] in a line: PSAC antagonists in infected red cells, primary screen, cell-based, P. falciparum Indochina, OD700, 1 h (AID 1154). As to conditions: P. falciparum Indochina infected RBC osmotic lysis, higher = more signal, called active from +8 up or from −8 down.
The nature of test [14]: PSAC antagonists in infected red cells, primary screen, cell-based, P. falciparum Indochina, OD700, 2 h (AID 1155).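 Note: lysis reports solute entry through the parasite surface anion channel PSAC; channel blockers reduce lysis of infected cells.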 Particulars: P. falciparum Indochina infected erythrocytes, osmotic lysis OD700; higher = more signal, called active from +8 up or from −8 down.
Test [15] can be described thus: osmotic lysis modulators in infected erythrocytes, primary screen, PSAC antagonist project, cell-based, P. falciparum Indochina, OD700, 3 h (AID 1156). As to conditions: higher = more signal, called active from +8 up or from −8 down.
The nature of test [16]: PSAC antagonists in infected red cells, primary screen, cell-based, P. falciparum Indochina, OD700, 18 h (AID 1157). As to conditions: P. falciparum Indochina infected erythrocytes, osmotic lysis OD700, 18 h; higher = more signal, called active from +8 up or from −8 down.
A short description of test [17]: modulators of S6 phosphorylation in cells, primary screen, cell-based, A549, cytoblot, luminescence, serum-stimulated (AID 1158).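 Note: serum-stimulated A549 lung adenocarcinoma cells; signal is phosphorylated S6 detected by cytoblot immunostaining with HRP secondary.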 Particulars: A549 phospho-S6 cytoblot, 5 h, higher = more signal.
Test [18] has as its target NADPH oxidase 2 (Homo sapiens) (UniProt P04839). Nature of the test: NOX2-dependent H2O2 signal modulators, primary screen, NOX inhibitor project, cell-based, HEK293-NOX2, PMA-stimulated, Amplex Red fluorescence (AID 1159). Note: test concentration not given here. Particulars: 45 min, higher = more signal, called active from +8 up or from −8 down.
Test [19] addresses NADPH oxidase 4 (Homo sapiens) (UniProt Q9NPH5). Nature of the test: NOX4-dependent H2O2 signal modulators, primary screen, NOX inhibitor project, cell-based, HEK293-NOX4, tetracycline-induced, Amplex Red fluorescence (AID 1160). Particulars: 45 min, higher = more signal, called active from +8 up or from −8 down.
Test [20] concerns the target NADPH oxidase 5 (Homo sapiens) (UniProt Q96PH1). The test is described as follows: NOX5-dependent H2O2 signal modulators, primary screen, NOX inhibitor project, cell-based, HEK293-NOX5, Amplex Red fluorescence (AID 1161). Particulars: HEK293-NOX5, ionomycin, 45 min, higher = more signal.

Sequence of Streptavidin (Streptomyces avidinii) (P22629 whole entry, looked up): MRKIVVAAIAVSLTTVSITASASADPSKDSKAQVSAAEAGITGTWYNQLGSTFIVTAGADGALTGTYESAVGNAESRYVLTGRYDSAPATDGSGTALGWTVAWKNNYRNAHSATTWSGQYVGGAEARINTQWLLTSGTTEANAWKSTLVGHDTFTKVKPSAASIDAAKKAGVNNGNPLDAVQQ
Sequence of NADPH oxidase 2 (Homo sapiens) (P04839 whole entry, looked up): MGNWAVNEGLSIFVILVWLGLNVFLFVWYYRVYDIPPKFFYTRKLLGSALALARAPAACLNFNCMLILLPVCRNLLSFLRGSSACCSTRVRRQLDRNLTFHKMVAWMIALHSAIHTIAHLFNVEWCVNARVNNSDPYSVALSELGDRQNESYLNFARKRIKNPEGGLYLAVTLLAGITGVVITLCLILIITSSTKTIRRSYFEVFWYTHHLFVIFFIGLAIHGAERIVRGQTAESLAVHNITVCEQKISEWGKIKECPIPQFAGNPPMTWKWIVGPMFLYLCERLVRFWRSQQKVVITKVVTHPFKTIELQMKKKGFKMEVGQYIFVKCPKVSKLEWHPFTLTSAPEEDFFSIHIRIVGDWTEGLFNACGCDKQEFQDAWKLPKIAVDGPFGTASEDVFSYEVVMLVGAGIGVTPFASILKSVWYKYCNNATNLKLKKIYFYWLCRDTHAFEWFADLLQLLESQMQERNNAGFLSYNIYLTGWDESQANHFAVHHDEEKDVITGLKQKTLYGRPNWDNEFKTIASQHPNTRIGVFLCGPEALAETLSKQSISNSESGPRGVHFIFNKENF
Sequence of NADPH oxidase 4 (Homo sapiens) (Q9NPH5 whole entry, looked up): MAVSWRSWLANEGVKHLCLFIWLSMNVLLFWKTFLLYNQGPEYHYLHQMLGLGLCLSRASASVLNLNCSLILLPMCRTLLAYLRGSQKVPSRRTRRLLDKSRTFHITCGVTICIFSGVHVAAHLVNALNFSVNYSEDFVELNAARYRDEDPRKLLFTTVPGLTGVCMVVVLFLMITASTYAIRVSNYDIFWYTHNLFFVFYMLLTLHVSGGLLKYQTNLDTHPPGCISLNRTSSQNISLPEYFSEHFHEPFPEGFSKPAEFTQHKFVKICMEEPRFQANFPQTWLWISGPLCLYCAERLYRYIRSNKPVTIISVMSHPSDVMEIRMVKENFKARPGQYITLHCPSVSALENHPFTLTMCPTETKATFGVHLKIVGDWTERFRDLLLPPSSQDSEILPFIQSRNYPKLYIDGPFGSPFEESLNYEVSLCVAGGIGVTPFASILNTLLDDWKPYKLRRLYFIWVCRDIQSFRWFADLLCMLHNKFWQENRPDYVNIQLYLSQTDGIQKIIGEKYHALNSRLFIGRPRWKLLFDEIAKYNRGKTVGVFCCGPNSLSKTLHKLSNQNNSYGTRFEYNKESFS
Sequence of NADPH oxidase 5 (Homo sapiens) (Q96PH1 whole entry, looked up): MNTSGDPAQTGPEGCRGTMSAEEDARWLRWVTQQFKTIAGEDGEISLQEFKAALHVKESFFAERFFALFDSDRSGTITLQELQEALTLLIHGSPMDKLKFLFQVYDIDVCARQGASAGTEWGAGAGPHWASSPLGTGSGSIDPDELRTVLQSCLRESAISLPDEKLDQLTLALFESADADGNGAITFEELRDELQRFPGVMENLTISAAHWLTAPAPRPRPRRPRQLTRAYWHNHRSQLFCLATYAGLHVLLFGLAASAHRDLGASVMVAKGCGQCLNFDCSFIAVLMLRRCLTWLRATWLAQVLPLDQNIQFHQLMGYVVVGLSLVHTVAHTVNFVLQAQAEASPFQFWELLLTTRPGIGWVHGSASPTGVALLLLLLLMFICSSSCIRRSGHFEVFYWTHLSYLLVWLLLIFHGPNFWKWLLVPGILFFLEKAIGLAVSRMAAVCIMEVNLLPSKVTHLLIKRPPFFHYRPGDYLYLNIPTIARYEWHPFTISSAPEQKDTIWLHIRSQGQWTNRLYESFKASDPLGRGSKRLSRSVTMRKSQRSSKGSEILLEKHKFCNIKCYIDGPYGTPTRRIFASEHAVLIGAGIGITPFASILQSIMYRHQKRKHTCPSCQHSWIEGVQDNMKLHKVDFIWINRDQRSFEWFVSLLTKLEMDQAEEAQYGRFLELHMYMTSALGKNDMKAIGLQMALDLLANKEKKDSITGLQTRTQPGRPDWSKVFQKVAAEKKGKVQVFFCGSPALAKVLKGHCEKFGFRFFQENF

On to `CCCC=C(CCC)[C@@H](NP(=O)(c1ccccc1)c1ccccc1)c1ccc(-c2ccccc2)cc1`, for which the composite z-score in test [1] was 0.363; in [6], 1.09; in [7] it was 0.3; with Torsin-1A (Homo sapiens) [8], 0.804; in the test with Torsin-1A (Homo sapiens) [9] it was 1.68; in [10], -0.0804. This compound had a composite z-score in test [12] of 0.408. The z-score in test [2] was -1.53 (inactive); in test [3], 0.892 (inactive); in test [4], 0.204 (inactive); in [5], 1.24 (inactive); in test [11] it was -1.61 (inactive); in [13], 3.5 (inactive). The z-score in [14] was 0.766 (inactive); in [15] it was -1.07 (inactive); in test [16] it was 0.96 (inactive); in test [17], -0.422; in test [18], -1.02 (inactive); in test [19], -1.94 (inactive). Further, in [20], the z-score was found to be 2.3.

Consider `[N-]=[N+]=Nc1ccccc1C[C@]1(C(=O)NCC(O)CO)COC(c2ccc(OCCCO)cc2)=N1` (stereo not given in full), for which the composite z-score in [1] was 0.123; in test [6], 0.305; in test [7] it was -0.0131; with Torsin-1A (Homo sapiens) [8] it was 1.3; in the test with Torsin-1A (Homo sapiens) [9] it was 1.72; in [10] it was -1.46. Further, the composite z-score in [12] came to 0.0512. Moreover, the z-score in [2] is -0.231 (inactive); in test [3], -0.3 (inactive); in test [4], 0.493 (inactive); in [5] it was -1.1 (inactive); in test [11], 0.759 (inactive); in [13], 22.8 (active). Also, the z-score in [14] is 4.35 (inactive); in test [15], 3.57 (inactive); in [16], 1.06 (inactive); in test [17], 0.575; in test [18], 1.52 (inactive); in test [19], 0.179 (inactive). In test [20], this compound yielded a z-score of -1.13.

With `CC(C)N1C(=O)c2ccccc2[C@@H](C(=O)NCCN2CCOCC2)[C@@H]1c1ccc(CO)cc1`, the composite z-score is -1.15 in test [1]; -1.14 in test [6]; -0.238 in [7]; -3.17 with Torsin-1A (Homo sapiens) [8]; -1.46 with Torsin-1A (Homo sapiens) [9]; -1.49 in test [10]. The compound further registered a composite z-score in [12] of -0.0908. The z-score in test [2] was 0.179 (inactive); in [3], -0.0165 (inactive); in test [4] it was 0.324 (inactive); in [5], -0.107 (inactive); in [11] it was -0.675 (inactive); in [13], 2.01 (inactive). The z-score in test [14] is -0.151 (inactive); in [15], 1.24 (inactive); in test [16] it was 0.255 (inactive); in test [17] it was -0.468; in test [18] it was 1.59 (inactive); in test [19] it was 0.675 (inactive). Further, in [20], the z-score was determined as 0.474.

On to `CCCCC(CC)C(O)C1C=CC2C(=O)N(C)C(=O)C2N1Nc1ccccc1` (stereo not given), for which the composite z-score in test [1] was 0.122; in test [6], 0.454; in test [7] it was 0.017; with Torsin-1A (Homo sapiens) [8], -0.111; with Torsin-1A (Homo sapiens) [9] it was 0.254; in [10] it was -0.76. Moreover, in [12], the composite z-score is 0.443. Moreover, the z-score is 0.136 (inactive) in test [2]; -0.152 (inactive) in [3]; -0.14 (inactive) in [4]; 0.184 (inactive) in [5]; -1.34 (inactive) in [11]; 0.755 (inactive) in test [13]. Besides, the z-score in [14] is 0.916 (inactive); in test [15], -0.0492 (inactive); in test [16], 0.827 (inactive); in test [17], -0.778; in test [18] it was -1.45 (inactive); in [19] it was -3.67 (inactive). In test [20], this compound registered a z-score of -3.2.

Consider `Cc1ccccc1C(O)C1C=CC2C(=O)NC(=O)C2N1Nc1ccccn1` (stereo not given), for which the composite z-score in test [1] was -0.155; in [6], -0.15; in test [7] it was -0.102; with Torsin-1A (Homo sapiens) [8], 0.248; with Torsin-1A (Homo sapiens) [9], 0.0151; in test [10], -0.224. This compound also gave a composite z-score in test [12] of -0.229. Further, the z-score in [2] was 1.14 (inactive); in test [3], -0.767 (inactive); in test [4], -0.708 (inactive); in test [5], -0.474 (inactive); in [11], -0.908 (inactive); in test [13], 0.408 (inactive). The z-score in [14] is 0.608 (inactive); in test [15], -0.0205 (inactive); in [16], 0.68 (inactive); in [17], -1.01; in test [18], -0.444 (inactive); in [19], -2.62 (inactive). Besides, the z-score in test [20] was -1.27.
